# TDP1 block – qHTS Assay for Inhibitors of Tyrosyl-DNA Phosphodiesterase (TDP1); Tyrosyl-DNA phosphodiesterase 1 (Homo sapiens), Q9NUW8; recombinant TDP1, AlphaScreen DNA substrate cleavage; AID 485290, 2010; hit rate 0.28% among 350,000; Potency, µM (titrated, usually from 130 µM), usual class: inhibitors; note: nearly all actives have a fitted effect of over 40% in size
#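 E. coli-derived human Tdp1, 1 nM final. Cpd preinc 15 min RT; substrate 15 nM final, 5 min RT; AS bead mix 10 ug/ml final, 10 min RT. Signal loss = tyrosine-FITC cleavage. No-enzyme wells = max signal.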
# DT40 TDP1 no CPT – qHTS for Inhibitors of human tyrosyl-DNA phosphodiesterase 1 (TDP1): qHTS in cells in absence of CPT; DT40 Tdp1-/- hTDP1 cells, no CPT, ATP luminescence, 48 h; Potency, µM (doses to about 46.2 µM), hits mostly inhibitors; hit rate 15% among 420,000; AID 686978, 2013; note: nearly all actives have a fitted effect of over 55% in size
#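 Chicken DT40 Tdp1-/- cells stably complemented with human TDP1 were seeded at 400 cells/well with DMSO in place of 20 nM camptothecin. After compound pinning, cells grew at least 48 hr at 37 °C; viability read by CellTiter-Glo luminescence.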
# Six1-Eya2 inh – qHTS Assay for Inhibitors of the Six1/Eya2 Interaction | AID 651725, 2012 | activity change, % (concentration not given with the values) | Homeobox protein SIX1 (Homo sapiens) + Protein phosphatase EYA2 (Homo sapiens), … | AlphaScreen GST-Six1/His-Eya2 binding, biochemical; stronger effect = lower value | hit rate 0.56% among 360,000; in the data active = activity change below about -65%; inconclusive = mostly about -30% to -63%
# Target sequence (O00167 whole entry, looked up): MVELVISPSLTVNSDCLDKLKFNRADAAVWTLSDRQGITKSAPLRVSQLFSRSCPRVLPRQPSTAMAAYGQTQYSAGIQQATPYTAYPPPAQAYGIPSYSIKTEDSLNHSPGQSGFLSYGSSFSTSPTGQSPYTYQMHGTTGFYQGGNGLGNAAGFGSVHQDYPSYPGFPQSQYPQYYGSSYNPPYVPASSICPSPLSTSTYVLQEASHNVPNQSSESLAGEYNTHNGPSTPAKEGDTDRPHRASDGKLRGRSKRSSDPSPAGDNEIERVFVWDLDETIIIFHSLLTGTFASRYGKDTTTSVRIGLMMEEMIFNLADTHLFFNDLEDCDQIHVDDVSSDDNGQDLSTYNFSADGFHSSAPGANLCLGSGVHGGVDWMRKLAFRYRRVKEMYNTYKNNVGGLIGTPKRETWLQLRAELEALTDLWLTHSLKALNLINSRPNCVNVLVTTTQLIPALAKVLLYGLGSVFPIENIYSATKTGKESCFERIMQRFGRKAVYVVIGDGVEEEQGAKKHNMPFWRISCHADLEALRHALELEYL
# Target sequence (Q15475 whole entry, looked up): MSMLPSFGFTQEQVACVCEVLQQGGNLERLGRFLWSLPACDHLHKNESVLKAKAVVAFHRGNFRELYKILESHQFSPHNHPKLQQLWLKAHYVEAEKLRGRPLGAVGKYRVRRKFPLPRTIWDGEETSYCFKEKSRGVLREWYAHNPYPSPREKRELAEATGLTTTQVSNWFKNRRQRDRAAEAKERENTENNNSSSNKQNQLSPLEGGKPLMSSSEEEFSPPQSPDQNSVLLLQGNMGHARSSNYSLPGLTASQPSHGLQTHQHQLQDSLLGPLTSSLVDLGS
#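 Compounds are tested against tagged Six1 and Eya2 proteins bridged by glutathione donor and nickel acceptor beads; after a one-hour incubation at 37 °C without light, AlphaScreen emission is recorded.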
# CtBP-E1A blk – qHTS Assay for Inhibitors of the CtBP/E1A Interaction. AlphaScreen GST-E1A/His-CtBP binding, 1536-well; stronger effect = lower value. activity change, % (concentration not given with the values). hit rate 0.49% among 340,000; in the data active = activity change below about -65%; inconclusive = mostly about -30% to -63%
#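 AlphaScreen with 125 nM GST-E1A and 125 nM His-CtBP (5X stocks) in Tris pH 8.0, 300 mM NaCl, BSA, Tween 20, TCEP. Compounds preincubated 2 h at 37 deg C, then glutathione donor/nickel acceptor beads added for 1 h at 37 deg C in dark.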
# TDP1 cell CPT – qHTS for Inhibitors of human tyrosyl-DNA phosphodiesterase 1 (TDP1): qHTS in cells in presence of CPT. chicken DT40 Tdp1-/-;hTDP1 cells + 20 nM CPT, ATP luminescence, 48 h. Potency, µM (titrated, usually from 46.2 µM), usual class: inhibitors. hit rate 12% among 420,000. AID 686979, 2013; note: nearly all actives have a fitted effect of over 55% in size
#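 Chicken DT40 Tdp1-/- cells complemented with human TDP1, 400 cells/well, exposed to compounds plus 20 nM camptothecin for at least 48 h at 37 C; viability read as ATP content by CellTiter-Glo luminescence.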
# IL-1B inflam inh – qHTS for Inhibitors of Inflammasome Signaling: IL-1-beta AlphaLISA Primary Screen. activity change, % at 57.5 µM. hit rate 4.7% among 360,000. THP-1 LPS/ATP IL-1B secretion, AlphaLISA, 16 h; stronger effect = lower value; in the data active = activity change below about -50%; inconclusive = mostly about -30% to -49%
#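 THP-1 cells pretreated 1 hr with compounds (up to 57.5 uM final), then stimulated with LPS (250 ng/mL final) plus ATP (1.25 mM final); secreted IL-1B measured by AlphaLISA after 16 hr, decreased signal indicating inhibition.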
# A number is an active result; – = inactive; ? = inconclusive; · = no result shown. Only some compounds are listed: those with a hit (about 18% of all), similar ones and a draw of the others. Unless noted, calls come from the whole dose curve; as a rule, active = well fitted curve in the direction sought with a large enough effect; inconclusive = small, poorly fitted or top-dose-only effect, or another doubt; inactive = no such curve, though single readings can be large; an effect the other way counts as inactive or inconclusive.
SMILES,TDP1 block,DT40 TDP1 no CPT,Six1-Eya2 inh,CtBP-E1A blk,TDP1 cell CPT,IL-1B inflam inh
O=C(O)c1cccc(S(=O)(=O)N2Cc3ccccc3C2)c1,–,–,–,–,–,–
Cc1ccc(C(NC(=O)C2CCN(Cc3ccc(Oc4ccccc4)cc3)CC2)c2ccccn2)cc1 (configuration not stated),·,23.1µM,–,–,?,·
Cn1nc(CC(=O)NC2CCCCCCCCCCC2)c2ccccc2c1=O,–,18µM,–,–,18µM,–
CN(C)S(=O)(=O)c1ccc(C(=O)Nc2ccc(S(=O)(=O)NC3=NCCCCC3)cc2)cc1,–,–,–,–,–,–
O=C(c1cnn2c1NC(c1ccc(Br)cc1)CC2C(F)(F)F)N1CCN2CCCC2C1 (configuration not stated),–,?,–,?,18µM,–
Cc1oc2ccc(O)c(CN(C)Cc3ccccc3)c2c1C(=O)Nc1ccccc1,–,8.2µM,·,·,9.2µM,·
CC(=O)Nc1cc(-c2ccc(C(=O)N3CCOCC3)cc2)cn2c(-c3ccccc3)cnc12,·,?,–,–,?,–
CC(C)(C)n1nnnc1C(c1cccnc1)N1CCN(C2CCCCC2)CC1 (configuration not stated),–,–,–,–,–,–
CCCn1c(N2CCN(C(=O)/C=C/C(=O)O)CC2)nc2ccccc21,·,–,–,–,–,–
Cc1c(OC(C)C(=O)O)ccc2c(-c3ccccc3)cc(=O)oc12 (configuration not stated),·,–,–,·,–,–
Nc1c(S(=O)(=O)c2ccccc2)c2nc3ccccc3nc2n1/N=C/c1cccc(O)c1,–,23µM,-75,-84,15µM,-72
O=C(NC(=S)Nc1ccccc1N1CCOCC1)c1ccccc1F,–,?,–,–,?,–
CCN(c1ccccc1)S(=O)(=O)c1ccc(C(=O)Nc2ccccn2)cc1,–,?,–,–,21µM,–
CCc1ccccc1NC(=O)c1ccc(Cn2nc(N3CCN(c4ccccc4)CC3)ccc2=O)o1,–,11.6µM,·,·,14.6µM,·
CCCCNc1c(-c2ccc(-c3cccc(Cl)c3)cc2)nc2ccc(Cl)cn12,–,?,–,·,?,–
COc1ccc2[nH]cc(C(=O)CN(C)CCc3ccc(OC)c(OC)c3)c2c1,–,21µM,–,–,18µM,–
CN1CCC(N(C)C(=O)c2cccc(S(=O)(=O)N3CCOCC3)c2)CC1,–,–,–,–,–,–
Cc1ccc(C)c(OCCC(=O)NCCc2ccc(Cl)cc2)c1,–,?,–,–,–,–
O=S(=O)(CCN1CCN(c2ccccn2)CC1)c1ccc(Cl)cc1Cl,–,–,–,–,–,–
CCOC(=O)c1c(C)[nH]c(C)c1C(=O)COC(=O)[C@@H](NC(=O)c1ccco1)C(C)C,–,–,–,–,–,–
Cc1cc(-n2c(C)cc(C(=O)COc3ccc(F)c(F)c3)c2C)no1,–,20.6µM,–,–,23.1µM,–
COc1ccc(NS(=O)(=O)c2cc(-c3cnc(C4CC4)o3)ccc2C)cc1,–,4.61µM,–,·,6.51µM,–
CCS(=O)(=O)N1CCN(c2cc3c(cc2[N+](=O)[O-])n(C)c(=O)n3C)CC1,–,?,–,–,–,–
N#Cc1ccc(-n2c(-c3ccccc3)nnc2-c2ccccc2)cc1C#N,–,15.8µM,–,–,?,-73.6
Nc1c(C(=O)c2ccc(Cl)cc2)sc2nc3c(cc12)CCC3,–,–,–,–,–,–
CCc1ccc(CSc2nc(-c3ccc(OC)cc3)nc3c2Cc2c(CO)cnc(C)c2O3)cc1,–,–,·,·,–,·
Cc1ccccc1-n1c(Cn2c(=O)sc3ccccc32)nnc1SC(C)C,–,?,–,–,?,–
COc1ccc(OCC(=O)N2c3ccccc3CC2C)c([N+](=O)[O-])c1 (configuration not stated),–,?,–,–,?,–
